High-throughput results deposited in PubChem BioAssay by ICCB-Longwood Screening Facility, Harvard Medical School.
AID504770: growth inhibition of E. coli YBA685, primary screen, V. cholerae RctB inhibitors | E. coli YBA685 rctB-dependent plasmid, OD600 growth, 3 h; stronger effect = lower value | z-score (test concentration not listed) | 130,000 tested, 0.27% active; in the data active means z-score below about -2, passing the limit was not always enough
MbtI inh: MbtI salicylate synthase inhibitors, primary screen, biochemical, fluorescence intensity; P9WFX0; purified MbtI enzyme, fluorescence intensity read-out; inhibition, % (no concentration beside the values); 100,000 tested, 0.89% active; AID 493033, 2011; in the data active means inhibition mostly above about 56%, no sharp cut-off; inactive means mostly below about 77%
MenB inh: M. tuberculosis MenB inhibitors, primary screen, biochemical, absorbance; 1,4-dihydroxy-2-naphthoyl-CoA synthase (Mycobacterium tuberculosis (strain ATCC 25618 / …; MenB enzyme assay, absorbance read-out; AID 540299, 2011; inhibition, % (concentration not given with the values); 100,000 tested, 0.43% active; in the data active means inhibition above about 21%, passing the limit was not always enough
Target sequence (P9WNP5 whole entry, looked up): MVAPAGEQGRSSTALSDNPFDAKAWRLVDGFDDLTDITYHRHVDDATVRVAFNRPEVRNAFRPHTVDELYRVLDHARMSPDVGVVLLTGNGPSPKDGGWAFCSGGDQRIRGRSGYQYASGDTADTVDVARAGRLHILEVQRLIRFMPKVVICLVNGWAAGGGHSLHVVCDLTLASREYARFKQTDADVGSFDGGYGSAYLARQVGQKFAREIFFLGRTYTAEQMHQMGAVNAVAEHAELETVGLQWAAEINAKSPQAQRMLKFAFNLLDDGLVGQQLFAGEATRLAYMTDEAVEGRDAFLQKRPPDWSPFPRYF
PV pol inh: poliovirus RdRp elongation inhibitors, primary screen, biochemical, fluorescence polarization, total intensity; Genome polyprotein (Poliovirus type 1 (strain Mahoney)), P03300; % elongation, % (compound at 16.7 µg/mL); poliovirus polymerase elongation; stronger effect = lower value; 150,000 tested, 0.66% active; AID 588519, 2011; in the data active means % elongation below about 90%
Large screens that a line does not name were inactive; ! = not confirmed by another sample. Shown are actives, neighbours in structure and some others; about 1.4% of the full set was active somewhere.

CC1=CC(C)=NC2Nc3c(C)cc(C)cc3C(=N)C12 (stereo not given)	PV pol inh 86.0
CC(=O)OC(OC(C)=O)C12C=CC(O1)C1C(=O)N(c3ccccc3-c3ccccc3)C(=O)C12 (stereo not given)	MbtI inh 90.3
O=C(CN1CCN(c2ncnc3scc(-c4ccc(Cl)cc4)c23)CC1)NC1CC1	AID504770 -4.9
N#Cc1cc2c([nH]c1=S)CCCC2	MbtI inh 102
O=C(CN(c1ccc(I)cc1)S(=O)(=O)c1ccccc1)Nc1cccnc1	none
Cc1ccccc1N=Cc1sc2ccccc2c1O	none
CCOC(=O)N=c1oc2cc(Cl)c(Cl)cc2o1	MbtI inh 96
COC(=O)C1=C(C)NC(=O)/C1=C\c1ccc(C)cc1	none
COCCN1C(=O)C=CC1=O	AID504770 -3.55, MbtI inh 61.5 (no result: MenB inh)
CC1=C(c2ccc(C(C)C)cc2)S(=O)(=O)N=C1N1CCC(C(=O)NCc2ccccc2)CC1	PV pol inh 34 (no result: AID504770, MbtI inh, MenB inh)
N#CSCC(=O)c1ccccc1	AID504770 -3.6 (no result: MbtI inh, MenB inh, PV pol inh)
Cn1nc(-c2ccc(N3CCCCC3)c(NC(=O)c3ccccc3)c2)c2ccccc2c1=O	none
O=C(NC1CCN(Cc2ccccc2)CC1)c1ccc(Cn2c(=O)c3ccccc3n(Cc3ccccc3)c2=O)cc1	PV pol inh 73 (no result: AID504770, MbtI inh, MenB inh)
CCc1c(C)sc(NC(=O)CCCC(=O)O)c1C(N)=O	PV pol inh 81.0 (no result: MbtI inh)
COc1ccc(CCNC(=O)CSc2nnc(C)s2)cc1OC	none
Cc1cccc(-c2nc3n(n2)C(=O)CC(c2ccc(F)cc2)S3)c1 (stereo not given)	none
COc1cccc(CN(C)C(=O)CNC(N)=O)c1OC	none
CCS(=O)(=O)NCC1COC2(CCCCC2)O1 (stereo not given)	none
COc1ccc(CCC(O)C2(O)CCCCC2)cc1 (stereo not given)	none (no result: MbtI inh)
Cc1ccc(C(=O)c2ccc(C)c(C)c2)cc1C	none
OCn1c(=S)sc2ccccc21	MbtI inh 93 (no result: MenB inh)
CCn1c(/N=C(\C)c2cc(Cl)ccc2O)nc2ccccc21	none (no result: MenB inh)
CN1/C(=C\C(=O)Cn2cc(S(=O)(=O)N3CCCC3)ccc2=O)C(C)(C)c2ccccc21	none
COc1ccc(CC(=O)Nc2sc3c(c2C(=O)Nc2ccc(C)cc2)CCCCC3)cc1	PV pol inh 89 (no result: AID504770, MbtI inh, MenB inh)
CC1CC(=S)Nc2ccccc2S1 (stereo not given)	none
O=C(OCC1COc2ccccc2O1)c1ccc(Br)cc1 (stereo not given)	none (no result: MenB inh)
Cc1nc(-c2cc(C#N)c(NCc3ccccc3)nc2C)cs1	none (no result: MbtI inh, MenB inh, PV pol inh)
CCc1ccc(S(=O)(=O)/N=C2\C=CC(=O)c3ccccc32)cc1	PV pol inh 74.0
CCOC(=O)Cn1cc(/C=C2\C(=O)NC(=O)N(c3ccc(F)cc3)C2=O)c2ccccc21	none
CSCc1nc2sc(C(=O)NC3CC3)c(C)c2c(=O)[nH]1	none
Cc1ccc(S(=O)(=O)/C=C/C#N)cc1	AID504770 -4.8, MbtI inh 79
COC(=O)c1cncc(Br)c1	none (no result: MbtI inh, MenB inh, PV pol inh)
Cc1ccc(Nc2nnc(SCc3nc4sc(C(=O)O)c(C)c4c(=O)[nH]3)s2)cc1C	PV pol inh 81
CC(C(=O)O)c1ccc(N2Cc3ccccc3C2=O)cc1 (stereo not given)	PV pol inh 102!
COc1ccc(N2CCN(S(C)(=O)=O)CC2)cc1	MenB inh 40
c1ccc(-c2cc(N3CCCCC3)c3ccccc3n2)nc1	none (no result: MbtI inh, MenB inh, PV pol inh)
CCOC(=O)N1CCC(c2nc(C)sc2C(=O)NCc2ccc(Cl)cc2)CC1	none
C=CCN1C(=O)/C(=C\c2ccc(OCc3ccccc3C#N)cc2)C(=O)NC1=S	MbtI inh 74
CCOC(=O)c1c(N2C(=O)C=CC2=O)sc(C)c1-c1ccccc1	MbtI inh 76.6
COc1ccccc1NC(CC(=O)c1ccccc1)C(=O)O (stereo not given)	none (no result: MbtI inh)
COC(=O)/C(=C/N(C)C)NC(=O)c1ccccc1	none
N#CC(C#N)=NNc1ccccc1	AID504770 -3.6
CCOC(=O)c1c(C)oc2nc(COC(=O)c3cc(-c4ccc(Cl)cc4)nc4ccccc34)nc(N)c12	AID504770 -4.7
COc1ccc(-c2cc(C(=O)Oc3ccc(Cl)cc3)c3ccccc3n2)cc1	none (no result: AID504770, MbtI inh, MenB inh)
CCN(CC)Cn1c(=S)sc2ccccc21	MbtI inh 87
COc1cccc(-c2noc(CCC(=O)N3CCCC3)n2)c1	none
O=C(N/N=C/c1ccc(O)cc1)Nc1cccc2nsnc12	MenB inh 37
CCCNC(=O)c1cc(N(C)S(=O)(=O)c2ccccc2)ccn1	none
Cc1cc(C(=O)O)c2cc(F)ccc2n1	none (no result: MbtI inh)
S=c1[nH]nc(NCCCN2CCOCC2)s1	MbtI inh 97.1
O=C1OC(c2ccccc2)OC(=O)C1=Cc1cccs1 (stereo not given)	MbtI inh 65
CNc1nnc(Sc2nnc(NC)s2)s1	MbtI inh 90
